# Only some compounds are listed: those with a hit (about 16% of all), similar ones and a draw of the others.
# uPA surface inh: qHTS for Inhibitors of Cell Surface uPA Generation; AID 540303, 2011; cell surface uPA generation assay, qHTS; 330,000 compounds, 0.31% hits; Potency, µM (titrated, usually from 38.3 µM), most hits filed as inhibitors; active = well fitted inhibition curve with a large enough effect; inconclusive = small, poorly fitted or top-dose-only effect; inactive = no such curve, though single readings can be large or run the other way; tested in mouse RAW 264.7 cells; also: nearly all actives have a fitted effect of over 55% in size
# TDP1 inh: qHTS Assay for Inhibitors of Tyrosyl-DNA Phosphodiesterase (TDP1); Potency, µM (titrated, usually from 130 µM), hits mostly inhibitors; recombinant TDP1, AlphaScreen DNA substrate cleavage; 350,000 compounds, 0.28% hits; Tyrosyl-DNA phosphodiesterase 1 (Homo sapiens), Q9NUW8; also: nearly all actives have a fitted effect of over 40% in size
# Target sequence (Q9NUW8 whole entry, looked up): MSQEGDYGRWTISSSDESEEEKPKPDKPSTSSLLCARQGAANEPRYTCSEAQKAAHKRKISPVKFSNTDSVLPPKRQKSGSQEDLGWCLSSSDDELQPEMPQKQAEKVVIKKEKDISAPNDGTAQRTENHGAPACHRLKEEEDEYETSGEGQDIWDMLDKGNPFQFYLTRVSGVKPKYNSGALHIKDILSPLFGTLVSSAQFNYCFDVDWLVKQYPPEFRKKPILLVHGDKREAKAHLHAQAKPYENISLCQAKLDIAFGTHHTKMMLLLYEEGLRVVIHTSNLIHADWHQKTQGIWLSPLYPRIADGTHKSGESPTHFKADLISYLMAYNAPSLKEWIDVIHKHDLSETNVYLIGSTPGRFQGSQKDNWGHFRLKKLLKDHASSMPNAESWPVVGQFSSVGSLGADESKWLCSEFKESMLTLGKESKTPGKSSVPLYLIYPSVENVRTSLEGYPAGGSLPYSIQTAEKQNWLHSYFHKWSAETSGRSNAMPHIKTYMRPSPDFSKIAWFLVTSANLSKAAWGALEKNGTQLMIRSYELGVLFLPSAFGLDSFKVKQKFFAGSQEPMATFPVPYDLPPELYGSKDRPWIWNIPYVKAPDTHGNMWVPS
#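 Tdp1 1 nM final; 15 min RT w/ cpd; substrate 15 nM, 5 min; beads 10 ug/ml, 10 min; AlphaScreen read. Neg ctrl: no enzyme.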
# TDP1 cell noCPT: qHTS for Inhibitors of human tyrosyl-DNA phosphodiesterase 1 (TDP1): qHTS in cells in absence of CPT; 420,000 compounds, 15% hits; DT40 Tdp1-/- hTDP1 cells, no CPT, ATP luminescence, 48 h; Potency, µM (top dose mostly 46.2 µM), usual class: inhibitors; also: nearly all actives have a fitted effect of over 55% in size
#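 Readout: luminescence from CellTiter-Glo after 30 min in the dark at RT. Cells: DT40 Tdp1-/- with stable hTDP1, 400/well. Exposure: compounds alone, ≥48 hr, 37 °C.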
# DT40 TDP1 CPT: qHTS for Inhibitors of human tyrosyl-DNA phosphodiesterase 1 (TDP1): qHTS in cells in presence of CPT. 420,000 compounds, 12% hits. chicken DT40 Tdp1-/-;hTDP1 cells + 20 nM CPT, ATP luminescence, 48 h. Potency, µM (highest dose often 46.2 µM), usual class: inhibitors; also: nearly all actives have a fitted effect of over 55% in size
#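 Cell growth measured by CellTiter-Glo luminescence after a minimum 48 h, 37 C compound exposure with 20 nM CPT in Tdp1-knockout DT40 cells stably expressing hTDP1, seeded 400/well; qHTS titration format.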
# miR-21 reporter: qHTS Assay for Modulators of miRNAs and/orActivators of miR-21; Potency, µM (doses to about 38.3 µM), hits mostly activators; 340,000 tested, under 10 active; AID 2288, 2010; HeLa miR-21 FLuc reporter, luciferase, 48 h;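 also: miR-21 action dims this reporter so a rising signal means less miR-21 action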
#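 Compounds were titrated across several concentrations (up to approximately 40 uM) and incubated 48 hours with HeLa miR-21-FLuc reporter cells (miR-21 target sequence downstream of FLuc, endogenous miR-21). Readout was firefly luciferase luminescence after lytic detection reagent.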
# Hits are given with their value; - = inactive; ? = inconclusive; . = no result given; [ ] = dose if it differs, or a comment. Unless noted, calls follow the shape of the dose curve; as a rule, active = well fitted curve in the direction sought with a large enough effect; inconclusive = small, poorly fitted or top-dose-only effect, or another doubt; inactive = no such curve, though single readings can be large; an effect the other way counts as inactive or inconclusive.
SMILES,uPA surface inh,TDP1 inh,TDP1 cell noCPT,DT40 TDP1 CPT,miR-21 reporter
O=C(Cc1cccc(C(F)(F)F)c1)Nc1cccc(S(=O)(=O)N2CCCC2)c1,-,-,?,16µM,-
CC1(C)C(=O)C=CC(=O)C(C)(C)C(=O)C=CC(=O)C(C)(C)C2=CC=C(O2)C(C)(C)C(=O)C=CC1=O,-,.,0.82µM,0.82µM,.
CCOC(=O)N1CCN(C(=O)CSc2ccc(C(=O)OC)cc2[N+](=O)[O-])CC1,-,.,?,-,-
Cc1ccccc1OCC(=O)OCC(=O)c1ccc(-c2ccccc2)cc1,-,-,-,-,-
Cc1cccc(NC(=O)NCC(c2ccco2)N2CCCCC2)c1 (stereo not drawn),-,-,-,-,-
C[C@H](NC(=O)c1nc[nH]c1C(=O)N[C@@H](C)c1ccccc1)C(=O)OC(C)(C)C,-,-,-,?,-
CCOc1cc(C2c3c(n[nH]c3C)C(=O)N2c2ccc(Br)cc2)ccc1O (stereo not drawn),-,-,-,-,-
COc1ccc(NC(=O)Nc2nnc(-c3ccccc3SCc3ccccc3)s2)cc1,-,-,6.51µM,18.4µM,-
CC(C)Nc1nc(NCCN2CCCC2)c2sc(-c3ccccc3)cc2n1,.,.,13µM,6.5µM,.
CCN1CCN(C(=O)C2CCCN(S(=O)(=O)c3cc(Cl)ccc3Cl)C2)CC1 (stereo not drawn),-,-,-,-,-
O=[N+]([O-])c1cccc(S(=O)(=O)N2CCCCC2c2cccnc2)c1 (stereo not drawn),-,.,?,20.6µM,-
COc1ccc(CNC(=O)O[C@H]2Cn3c(=O)ccc(=O)n3[C@@H]3CN(S(=O)(=O)c4ccc(C)cc4)C[C@]23O)cc1OC,.,.,-,-,.
CCCOc1ccccc1-c1nc(SCC(=O)c2ccccc2)n[nH]1,.,-,18µM,16µM,?
OC(c1ccc(F)cc1)c1nc(-c2cccs2)cs1 (stereo not drawn),.,.,?,-,.
COc1ccc(N(C(=O)c2snc(C(N)=O)c2N)C(C(=O)NC2CCCCC2)c2ccc(C)o2)cc1 (stereo not drawn),-,.,16µM,?,-
CCOC(=O)c1c(N)n(-c2cc(C)cc(C)c2)c2nc3ccccc3nc12,.,-[12.3 µM],?,?,-
CC(C)=CCC/C(C)=C/CO/N=C1/C[C@@H](O)[C@@H](O)[C@@H]2[C@@H]3C(=O)N(c4cccc(Oc5ccccc5)c4)C(=O)[C@H]3CC[C@H]12,.,-[21 µM],.,.,.
COc1ccccc1NC(=O)Nc1nc(CC(=O)N2CCN(c3ccccc3F)CC2)cs1,-,-,18.4µM,?,.
CCCOc1ccccc1/C=C1/C(=O)ON=C1C,-,.,?,?,-
O=C(NNC(=O)c1cccc2ccccc12)c1ccc(Cl)cc1,-,.,?,-,.
CC1(C)CC(=O)C(=Cc2cn(-c3ccccc3)nc2-c2ccc(Cl)cc2)C(=O)C1,-,-,21µM,9.2µM,-
COc1cc2ncnc(NCc3cccs3)c2cc1OC,-,-,-,?,-
COc1ccc(S(=O)(=O)N2CCCN(Cc3cccc(F)c3)CC2)cc1,-,-,?,20.6µM,-
CCOC(=O)c1ccc(NC(=O)c2c(NCc3sccc3C)sc3c2CCCCC3)cc1,.,-,21µM,12µM,-
C=C(C)COc1ccc(-c2[nH]ncc2-c2ccc(OC)cc2)c(O)c1,-,.,?,?,-
SMILES,uPA surface inh,TDP1 inh,TDP1 cell noCPT,DT40 TDP1 CPT,miR-21 reporter
Cc1ccc(S(=O)(=O)N(CC(=O)Nc2cccnc2)c2cccc([N+](=O)[O-])c2)cc1,11µM,-,12µM,?,-
CCOc1ccc(N/C(C)=C\C(=O)c2ccc3c(c2)OCCO3)cc1,-,-,-,-,-
COc1ccc(C(C(=O)NC2CCCC2)N(C(=O)c2snc(C(N)=O)c2N)c2cccc(O)c2)cc1 (stereo not drawn),-,-[0.0935 µM],13µM,?,-
CCC1(c2ccc(F)cc2)NC(=O)N(CC(=O)NCc2ccc(F)cc2)C1=O (stereo not drawn),-,.,-,-,-
COc1ccc(OC)c(C2N(c3cc(C)on3)C(=O)C3CCCN32)c1 (stereo not drawn),-,-,-,-,-
COc1ccc(NC(=O)c2sc3nc(-c4cc5ccc(OC)cc5oc4=O)[nH]c(=O)c3c2C)cc1,.,-,-,-,-
Cc1ccc(/C=C/C(=O)N2CCN(S(=O)(=O)c3c(C)c(C)cc(C)c3C)CC2)o1,-,-,15µM,23µM,-
C/C(=N/NC(=O)CN1CCN(Cc2ccccc2)CC1)c1ccc([N+](=O)[O-])cc1,-,-,?,-,-
COc1cc(C(=O)N2CCN(c3cc(Cl)ccc3Cl)CC2)cc(OC)c1OC,?,-,0.411µM,0.517µM,-
Cc1cc(C)c2c(=O)cc(C(=O)Nc3ccc(S(=O)(=O)Nc4nc(C)cc(C)n4)cc3)oc2c1,.,-,?,-,-
Cc1ccc(C2=CC(=O)C[C@H](c3ccc(Cl)cc3)C2)cc1,-,-,?,23µM,.
CC(C)c1cnc2c(c1SCC(=O)c1ccccc1)c(=O)n(C)c(=O)n2C,.,-,13µM,?,-
COc1c(C)cccc1C(=O)Nc1ccc(CN2CCOCC2)cc1,-,-,-,-,-
CC(=O)c1ccc(S(=O)(=O)N2CCN(c3ccnc4cc(Cl)ccc34)CC2)cc1,.,.,7.31µM,8.2µM,.
Cc1cc(C(=O)N2CCN(c3ccccc3F)CC2)c2c(C)nn(-c3ccccc3)c2n1,.,-,?,?,-
COCCCn1cc(CN2CC(N3CCCCC3)CS2(=O)=O)nn1 (stereo not drawn),.,.,-,-,.
CCOC(=O)c1c(NC(=O)CN2CCCc3ccccc32)sc(C(C)=O)c1C,-,-,21µM,?,-
CC(C)(C)NCC(O)CON=C1c2ccccc2-c2ccccc21 (stereo not drawn),-,-,?,20.6µM,-
O=C(COc1ccc(-n2cnnn2)cc1)Nc1cccc(Cl)c1Cl,-,.,-,-,-
COc1ccccc1CNC(=O)CCCn1c(=O)c2ccccc2n(Cc2ccc(C)cc2)c1=O,.,-,?,?,-
COc1ccc(/C=C/C(=O)NC(=S)NNC(=O)Cc2cccs2)cc1,-,-,?,20.6µM,-
O=S(=O)(c1ccc(NC(=S)NN=Cc2ccccc2O)cc1)N1CCCCC1,-,.,5.8µM,4.61µM,.
CCn1cc(S(=O)(=O)Nc2cc(F)ccc2C)cn1,-,-,-,-,-

# Assay outcomes from PubChem.
